Shown are actives, neighbours in structure and some others; about 1.4% of the full set was active somewhere.
uPA surface inh: inhibitors of cell surface uPA generation; cell surface uPA generation assay, qHTS; Potency, µM (top dose mostly 38.3 µM), without a hit: top-dose activity change, negative = inhibition, usual class: inhibitors; 330,000 tested, 0.31% active; AID 540303; active = well fitted inhibition curve with a large enough effect; inconclusive = small, poorly fitted or top-dose-only effect; inactive = no such curve, though single readings can be large or run the other way; tested in mouse RAW 264.7 cells; note: potency is the fitted concentration of half-maximal effect; % is set by controls: 0 for no effect and ±100 for the full control effect; nearly all actives have a fitted effect of over 55% in size
p53 reactivator: re-activators of mutant p53. H1299 p53-A138V BP100-luciferase reporter, luminescence, 24 h. Potency, µM (doses to about 92.2 µM), for the others: top-dose activity change, positive = activation, actives largely listed as activators. 320,000 tested, 0.063% active; note: potency is the fitted concentration of half-maximal effect; % of control where 0% means no effect; nearly all actives have a fitted effect of over 45% in size
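p53-null H1299 cells stably carrying temperature-sensitive p53-A138V and a BP100-luciferase reporter were pinned with compounds (4-point, 1:5 series) and held 24 hrs at 37 deg C. Luminescence was read 10 min after detection reagent.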
IL2 activator: activates IL-2 in a cell-based reporter assay | activation, % (series mostly up to about 46 µM) | 360,000 tested, 0.065% active | IL-2 activation reporter assay, cell-based qHTS; stimulated with anti-CD3/CD4/CD28 beads; in transgenic mouse T cells; in the data active = activation above about 50%; inconclusive = mostly about 30% to 49%; note: 0% is about no effect
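Unstimulated transgenic mouse T cells, 750 per well, received compound and, after 60 minutes, anti-CD3/anti-CD4 bead plus anti-CD28 stimulation. EGFP and DsRed were quantified after 18 hours.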
BRCA1 expr up: activators of BRCA1 expression. MCF7-BRCA1-FFLuc reporter, luminescence, 48 h; response scale: scaled: vehicle 0%, 10 µM genistein 100%. Potency, µM (titrated, usually from 46.1 µM), for inactives: at the top dose activation, hits mostly activators. 380,000 tested, 1.1% active; note: potency is the fitted concentration of half-maximal effect; nearly all actives have a fitted effect of over 80% in size
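Luminescence from a BRCA1-driven firefly luciferase in MCF7 cells was the read-out, taken 15 min after substrate addition following 48 h compound exposure at 37 °C. Data were normalized to a 10 microM genistein control and DMSO vehicle.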
TCR activator: T cell receptor activation | primary human leukocytes, anti-CD3, IL-2 HTRF, 48 h | Potency, µM (highest dose often 9.22 µM), without a hit: top-dose activation of IL-2 secretion, hits mostly activators | 330,000 tested, under 10 active | AID 504894; note: % of control where 0% means no effect
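IL-2 release read by HTRF sandwich (Eu cryptate donor, d2 acceptor, 665 nm emission) after 48 hr exposure of primary human leukocytes to compound together with anti-CD3 beads in the absence of co-stimulatory signals.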
* = called active by the depositor; ? = inconclusive; / = not tested or not shown; [ ] = remark or other dose. Unless noted, calls come from the whole dose curve; as a rule, active = well fitted curve in the direction sought with a large enough effect; inconclusive = small, poorly fitted or top-dose-only effect, or another doubt; inactive = no such curve, though single readings can be large; an effect the other way counts as inactive or inconclusive.

SMILES | uPA surface inh | p53 reactivator | IL2 activator | BRCA1 expr up | TCR activator
O=C(N/N=C/C(Cl)=C/c1ccccc1)c1ccccc1F | -7% | ? | 2 | 10µM* | 3%
Oc1ccc(Br)cc1C1C=C(c2ccc3c(c2)OCO3)NC(c2c(F)cccc2Cl)N1 (centres undefined) | / | / | / | -28% | /
Clc1ccc(-c2noc(CN3CCOCC3)n2)cc1 | 2% | 13% | 2 | 7.9µM* | -1%
O=C(O)c1ccc2c(c1)C(=O)N(CCc1ccccc1)C2=O | 3% | / | 1 | -21% | 4%
Cc1ccc(NC(=O)c2ccc(OC(=O)CCN3C(=O)c4ccccc4C3=O)cc2)cc1 | -3% | 24% | -3 | 7.1µM* | 1%
C/C(=N\OC(=O)c1ccc(Br)cc1)c1ccccn1 | 3% | -2% | 1 | -3% | 1%[46.1 µM]
Cc1ccc(C)c(CNc2ccc(S(=O)(=O)N3CCCCC3)cc2)c1 | 2.5µM* | 20% | -1 | -67% | -3%
C/C(=N/NC(=O)c1ccc2c(c1)OCO2)c1cccc([N+](=O)[O-])c1 | -4% | 29% | -1 | 5µM* | -25%
Cc1cc(C)c(NC(=O)Cn2c(=O)n(CCc3ccccc3)c(=O)c3ccccc32)c(C)c1 | / | / | / | 4% | /
O=C(Nc1ccc(Cl)cn1)c1ccccc1[N+](=O)[O-] | -14% | ? | 0 | 16% | 7%
CC(C)(CNC(=O)c1ccc(Br)o1)N1CCOCC1 | 2% | 11% | -2 | -4% | 2%
CCOc1ccc(/C=C\C(C)=N\O)cc1 | ? | ? | 1 | 2.8µM* | /
Cc1cc(OCCCn2c(CCNC(=O)C3CCCCC3)nc3ccccc32)ccc1Cl | / | / | / | -3% | /
COc1cc(OC)c(NC(=O)Cn2c(=O)nc(-c3ccccc3)c3ccccc32)cc1Cl | / | / | / | 3% | /
Cn1c(CCNC(=O)c2ccco2)nc2cc(NC(=O)c3ccccc3)ccc21 | -5% | 4% | 0 | ? | 2%
Cc1ccc(OC(=O)COc2ccccc2C)c(-n2nc3ccccc3n2)c1 | -16% | 40µM* | 1 | ? | 1%[46.1 µM]
Cc1cc([N+](=O)[O-])nn1Cc1ccc(C(=O)N/N=C/c2ccc(O)cc2O)cc1 | 7.1µM* | ? | 1 | -92% | -2%[46.1 µM]
CN(C)/[N+]([O-])=N/Oc1ccc([N+](=O)[O-])cn1 | / | / | / | 0% | /
CCCc1nc2ccc(C)cn2c1Cc1ccc(C)cc1 | / | / | 0 | 7.1µM* | /
Cc1ccsc1/C=C/c1ccc2cccc(O)c2n1 | / | 40µM* | -4 | -27% | -2%
COc1ccc(-c2nc3sc(CCNC(=O)c4ccc(Br)o4)c(C)n3n2)cc1 | / | / | / | 7% | /
CCc1cccc(NC(=O)Cn2c(=O)n(CC(=O)NCCc3ccccc3)c(=O)c3ccccc32)c1 | / | / | / | -7% | /
O=C(Nc1ccc2c(c1)COC2=O)c1ccc(Cl)c(Cl)c1 | 0% | ? | -4 | 14µM* | -9%
Cc1csc(NCC(=O)c2c(C)[nH]c3ccccc23)n1 | / | / | / | -8% | /
Cc1ccc(-c2nc3ccccc3o2)cc1NC(=O)C(C)Oc1ccccc1 (centres undefined) | / | / | / | -10% | /
SMILES | uPA surface inh | p53 reactivator | IL2 activator | BRCA1 expr up | TCR activator
Cc1ccccc1CN1C(=O)c2ccccc2S(=O)c2ccc(C(=O)NCc3ccco3)cc21 (centres undefined) | / | / | / | -24% | /
COc1ccccc1-c1nnc(NC(=O)C(C)Sc2nncn2C)s1 (centres undefined) | ? | 1% | -1 | -37% | -4%
Cc1sc2ncn(CC(=O)N(C)c3cccc(C(F)(F)F)c3)c(=O)c2c1S(=O)(=O)N1CCN(c2ncccn2)CC1 | / | / | / | 9% | /
Cc1ccc(CNC(=O)CN(c2cc(C)cc(C)c2)S(=O)(=O)c2c(C)noc2C)cc1 | / | / | / | 1% | /
CN(Cc1cc(-c2ccccc2)on1)C(=O)c1cc(COc2c(F)cccc2F)on1 | -1% | 17% | -1 | 11µM* | 5%
O=C(Nc1cccc([N+](=O)[O-])c1)c1ccc2c(c1)OCCO2 | -5% | 24% | -3 | 13µM* | 1%[46.1 µM]
CC(C)c1ccc(C2CC(=O)c3cnc(NC(=O)c4ccco4)nc3C2)cc1 (centres undefined) | -7% | ? | -3 | 10µM* | -3%
O=C(Cn1nc(C(F)(F)F)c2c1CCCC2)Nc1ccc(F)c(Cl)c1 | / | / | / | -72% | /
Cc1cc(C)n(Cc2ccccc2)c(=O)c1S(=O)(=O)c1ccccc1 | -5% | -2% | 1 | 1% | 0%
COc1cccc(-c2cnc3cccnn23)c1 | / | / | 0 | 13µM* | /
CN(C)c1ccc(/C=C(\C#N)C(=O)Nc2nc3c(s2)CCN(Cc2ccccc2)C3)cc1 | 1% | 1% | 59* | -22% | 3%
S=C(NCCc1ccccc1)N1CCc2ccccc2C1 | 3% | 7% | -3 | 10µM* | -1%
C/C(=N\Nc1ccc(Cl)c(C(=O)O)c1)c1cccc([N+](=O)[O-])c1 | 9% | 5% | 0 | 14µM* | -2%

Compound activity as filed in PubChem BioAssay.
